Each structure is given as a SMILES string. Where “and” joins values, the source holds several entries; their conditions need not be identical. Identical values can stand only once. Inconclusive results are not listed. Calls of active or inactive are those of the source. Unless noted, calls follow the shape of the dose curve; as a rule, active = well fitted curve in the direction sought with a large enough effect in the repeat runs; inconclusive = weak or mixed curves; inactive = no such curve, though single readings can be large; an effect the other way counts as inactive or inconclusive.

A short description of experiment [1]: qHTS assay to identify small molecule antagonists of the glucocorticoid receptor (GR) signaling pathway - cell viability counter screen (AID 720693). Also: nearly all actives have a fitted effect of over 55% in size. On the technique in general: Quantitative high-throughput screening tests each substance at several concentrations.
A short description of experiment [2]: qHTS assay for identifying genotoxic compounds that show differential cytotoxicity against isogenic chicken DT40 cell lines with known DNA damage response pathways - wild type cell line (AID 743012). Also: nearly all actives have a fitted effect of over 60% in size. Also: potency is read from the fitted curve at half-maximal effect. The method, boiled down: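 Cells (DT40 wild type, 300/well) are treated with DMSO-dissolved compounds after a ~0.5 h pre-incubation and kept 40 h at 37 C/5% CO2. Viability is then measured by CellTiter-Glo luminescence following 30 min at room temperature.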

A short description of experiment [3]: qHTS assay for identifying genotoxic compounds that show differential cytotoxicity against isogenic chicken DT40 cell lines with known DNA damage response pathways - Rev3 mutant cell line (AID 743014). Also: nearly all actives have a fitted effect of over 55% in size. Also: potency is read from the fitted curve at half-maximal effect.
Experiment [4] in a line: qHTS assay for identifying genotoxic compounds that show differential cytotoxicity against isogenic chicken DT40 cell lines with known DNA damage response pathways - Rad54/Ku70 mutant cell line (AID 743015). Also: nearly all actives have a fitted effect of over 60% in size. Also: potency is read from the fitted curve at half-maximal effect.
A short description of experiment [5]: qHTS assay to identify small molecule antagonists of the androgen receptor (AR) signaling pathway - cell viability counter screen (AID 743033; also: nearly all actives have a fitted effect of over 45% in size).
Experiment [6] is described as follows: qHTS assay to identify small molecule antagonists of the androgen receptor (AR) signaling pathway using the MDA cell line - cell viability counter screen (AID 743041; also: nearly all actives have a fitted effect of over 45% in size; also: potency is read from the fitted curve at half-maximal effect). The method, boiled down: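 Cells were plated at 3,000 per well and left 5 h. Compounds in DMSO were then pinned in, followed by R1881. After 16 h at 37C, CellTiter-Fluor fluorescence gave viability.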

For experiment [7], the target named is Androgen receptor (Homo sapiens) (UniProt P10275). Briefly: qHTS assay to identify small molecule antagonists of the androgen receptor (AR) signaling pathway (AID 743035; active = well fitted inhibition curve with a large enough effect in the signal ratio in the repeat runs, not every such curve was filed as active; the % refers to the signal ratio). A digest of the protocol: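 Antagonism is scored as loss of R1881-driven beta-lactamase reporter expression in HEK293 cells carrying the reporter under a UAS element, after 16 h co-treatment at 37C and a 2 h room-temperature FRET substrate read.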
Sequence of Androgen receptor (Homo sapiens) (P10275 whole entry, looked up): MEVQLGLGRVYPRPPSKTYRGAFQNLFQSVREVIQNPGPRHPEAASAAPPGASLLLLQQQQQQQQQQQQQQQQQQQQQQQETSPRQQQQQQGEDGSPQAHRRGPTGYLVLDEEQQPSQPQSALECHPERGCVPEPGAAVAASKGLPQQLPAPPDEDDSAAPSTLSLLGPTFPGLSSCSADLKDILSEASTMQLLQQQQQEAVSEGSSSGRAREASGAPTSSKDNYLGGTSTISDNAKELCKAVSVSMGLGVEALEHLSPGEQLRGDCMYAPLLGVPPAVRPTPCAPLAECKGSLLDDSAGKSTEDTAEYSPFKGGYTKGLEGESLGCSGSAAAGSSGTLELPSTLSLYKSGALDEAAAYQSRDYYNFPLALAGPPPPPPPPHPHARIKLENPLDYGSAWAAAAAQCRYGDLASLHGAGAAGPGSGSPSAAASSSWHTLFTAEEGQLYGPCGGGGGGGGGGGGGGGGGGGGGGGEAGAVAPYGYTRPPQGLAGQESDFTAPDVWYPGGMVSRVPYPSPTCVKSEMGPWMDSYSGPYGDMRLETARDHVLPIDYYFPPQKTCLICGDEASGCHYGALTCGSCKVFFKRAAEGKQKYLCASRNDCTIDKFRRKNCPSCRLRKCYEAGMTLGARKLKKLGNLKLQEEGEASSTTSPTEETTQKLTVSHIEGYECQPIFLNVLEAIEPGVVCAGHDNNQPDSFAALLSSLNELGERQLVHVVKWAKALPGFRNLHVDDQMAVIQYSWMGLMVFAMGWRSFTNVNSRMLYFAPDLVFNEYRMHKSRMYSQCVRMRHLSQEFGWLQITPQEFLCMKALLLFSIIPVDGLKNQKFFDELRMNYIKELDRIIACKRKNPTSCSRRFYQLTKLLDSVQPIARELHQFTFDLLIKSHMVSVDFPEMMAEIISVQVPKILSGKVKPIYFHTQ

Experiment [8] has the same target. The experiment can be described thus: qHTS assay to identify small molecule agonists of the androgen receptor (AR) signaling pathway (AID 743036; active = well fitted activation curve with a large enough effect in the signal ratio in the repeat runs, with a control signal flat, not every such curve was filed as active; the % refers to the signal ratio). The method, boiled down: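 Screening used 2,000 AR-bla HEK293 cells per well, treated 16 h at 37C with test compounds in DMSO alongside positive and DMSO-only controls; beta-lactamase activity was then read by LiveBLAzer B/G FRET fluorescence after 2 h at room temperature.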

For experiment [9] the target is unchanged. Briefly: qHTS assay to identify small molecule agonists of the androgen receptor (AR) signaling pathway using the MDA cell line (AID 743040; also: nearly all actives have a fitted effect of over 20% in size). A digest of the protocol:
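Cells plated, 5 h at 37C/0% CO2; compound or DMSO pinned; 16 h at 37C; ONE-Glo added; luminescence measured after 30 min at room temperature. Reporter line: MDA-kb2 with MMTV-luciferase responsive to AR and GR.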

Experiment [10] has the same target. Briefly: qHTS assay to identify small molecule antagonists of the androgen receptor (AR) signaling pathway using the MDA cell line (AID 743042; also: nearly all actives have a fitted effect of over 55% in size). The method, boiled down: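 Antagonist mode: compounds plus R1881 agonist added to MDA-kb2 AR-luc cells, incubated 16 h at 37C. Luciferase reporter luminescence quantified, with multiplexed CellTiter-Fluor readout for cell viability.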

On to `CCCCC(CC)CO` (stereo unspecified), for which, in experiment [1], the outcome was inactive. For the same compound, the Potency result in experiment [2], in [3], in experiment [4], in [5] and in experiment [6] was “inactive” each time.
For `COc1ccc(Nc2ccccc2)c(C)c1`, in experiment [1], the call was inactive. Besides, the Potency result in [2], in experiment [3], in [4], in [5] and in experiment [6] was “inactive” in each case.
As for `O=C(O)CCCC[C@@H]1SC[C@@H]2NC(=O)N[C@@H]21`, the result in experiment [1] was inactive. Moreover, the Potency result in [2], in experiment [3], in experiment [4], in experiment [5] and in experiment [6] was “inactive” in each case.
As for `CN(C)CCC(c1ccccc1)c1ccccn1` (stereo unspecified), the compound was classed as inactive in experiment [1]. In addition, the Potency entry in experiment [2], in experiment [3], in experiment [4], in experiment [5] and in experiment [6] was “inactive” throughout.
Consider `O=C(O)c1ccc2c(c1)C(=O)OC2=O`, for which the result in [1], in experiment [7] and in experiment [10] was inactive. The Potency entry in experiment [2], in experiment [3], in experiment [4], in [5], in experiment [8] and in [9] was “inactive” each time. Further, in experiment [6], the Potency entry is “inactive”.
On to `COc1cc(Cc2cnc(N)nc2N)cc(OC)c1OC`, for which the compound was called inactive in experiment [1]. Also, the Potency entry in experiment [2], in experiment [3], in [4], in [5] and in experiment [6] was “inactive” each time.
`CCC(O)OC(O)CC` (stereo unspecified): the outcome in experiment [1] was inactive. Moreover, the Potency entry in experiment [2], in [3], in experiment [4], in experiment [5] and in experiment [6] was “inactive” in each case.
`CC(=O)CC(=O)Nc1ccccc1`: the compound was called inactive in [1]. Further, the Potency result in [2], in experiment [3], in experiment [4], in experiment [5] and in [6] was “inactive” in each case.
On to `OCCOCCOCCO`, for which the outcome in [1], in [7] and in experiment [10] was inactive. In addition, the Potency entry in [2], in [3], in experiment [4], in experiment [5], in [8] and in experiment [9] was “inactive” each time. In addition, the Potency entry in experiment [6] was “inactive”.
Consider `c1ccc(OCCOc2ccccc2)cc1`, for which the result in experiment [1] was inactive. In addition, the Potency entry in experiment [2], in experiment [3], in experiment [4], in experiment [5] and in [6] was “inactive” in each case.
Take `C[Si](O[Si](C)(C)C)O[Si](C)(C)C`: the compound was classed as inactive in [1], in [7] and in [10]. Further, the Potency result in experiment [2], in [3], in experiment [4], in experiment [5], in experiment [8] and in [9] was “inactive” in each case. In addition, the Potency entry in experiment [6] is “inactive”.
Consider `CCc1cccc(C)c1N`, for which the compound was classed as inactive in [1], in [7] and in experiment [10]. Also, the Potency result in experiment [2], in [3], in experiment [4], in [5], in experiment [8] and in experiment [9] was “inactive” in each case. The Potency entry in experiment [6] was “inactive”.
`CC(C)(N)CO`: the call in [1] was inactive. For the same compound, the Potency result in [2], in experiment [3], in experiment [4], in [5] and in [6] was “inactive” each time.
With `O=[N+]([O-])c1ccc(/C=C/c2ccc([N+](=O)[O-])cc2S(=O)(=O)O)c(S(=O)(=O)O)c1`, in experiment [1], the compound was classed as inactive. Further, the Potency entry in experiment [2], in [3], in experiment [4], in experiment [5] and in experiment [6] was “inactive” in each case.
For `O=P(OC(CCl)CCl)(OC(CCl)CCl)OC(CCl)CCl`, the compound was called inactive in experiment [1]. Besides, the Potency in experiment [2] is 43.3 µM (active); in experiment [3] it was 30.5 µM (active) and 19.3 µM (active); in experiment [4] it was 54.2 µM (active) and 61.1 µM (active). Further, the Potency result in experiment [5] and in experiment [6] was “inactive” each time.
As for `C=C(C)C(=O)OCCOCCOCCOC(=O)C(=C)C`, the result in experiment [1] was inactive. The Potency result in [2], in [3], in [4], in experiment [5] and in experiment [6] was “inactive” throughout.
As to `CCCCCCCCCCCCc1ccccc1`, the call in experiment [1] was inactive. Besides, the Potency entry in experiment [2], in [3], in [4], in [5] and in [6] was “inactive” throughout.
`Nc1cc([N+](=O)[O-])ccc1O`: the outcome in experiment [1] and in experiment [10] was inactive. Besides, the Potency result in [2], in experiment [3], in experiment [4], in experiment [5], in experiment [8] and in experiment [9] was “inactive” throughout. Further, the Potency in experiment [6] was 54.5 µM (active) and 60.8 µM (active).
With `CC(=O)CC(=O)Nc1ccccc1C`, the compound was classed as inactive in [1]. The Potency result in experiment [2], in [3], in experiment [4], in [5] and in experiment [6] was “inactive” throughout.
As for `O=C(O)CC(C(=O)O)C(CC(=O)O)C(=O)O` (stereo unspecified), the outcome in experiment [1] was inactive. Besides, the Potency entry in [2], in experiment [3], in [4], in experiment [5] and in [6] was “inactive” each time.
Regarding `CCCCCCCCCCCCCCCO`, the result in [1] was inactive. For the same compound, the Potency entry in experiment [2], in experiment [3], in experiment [4], in experiment [5] and in experiment [6] was “inactive” throughout.
In the case of `CC(c1cc2ccccc2s1)N(O)C(N)=O` (stereo unspecified), the compound was called inactive in experiment [1], in [7] and in experiment [10]. In addition, the Potency result in experiment [2], in experiment [3], in experiment [4], in experiment [5], in experiment [8] and in [9] was “inactive” each time. For the same compound, in experiment [6], the Potency entry was “inactive”.
Regarding `Cc1ccc2oc(=O)ccc2c1`, the call in experiment [1] was inactive. Besides, the Potency entry in experiment [2], in [3], in experiment [4], in [5] and in experiment [6] was “inactive” each time.
For `CC1CCC(C(C)C)C(O)C1` (stereo unspecified), the outcome in experiment [1], in [7] and in experiment [10] was inactive. Also, the Potency result in experiment [2], in [3], in experiment [4], in [5], in experiment [8] and in experiment [9] was “inactive” each time. Also, in experiment [6], the Potency result is “inactive”.

(Values after PubChem BioAssay (Tox21).)
